rTrxR1 inhibitor: rat TrxR1 inhibition | 1% of 390,000 active | recombinant rTrxR1, NADPH fluorescence consumption, selenite substrate | O89049 | Potency, µM (titrated, usually from 114 µM), for the others: at the highest dose activity change, negative = inhibition, usual class: inhibitors | AID 588453; also: potency is read from the fitted curve at half-maximal effect; nearly all actives have a fitted effect of over 65% in size
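Rat TrxR1 (90 nM in the dispensed reagent) was pre-reduced with 400 uM NADPH for 5 min at room temperature, then incubated with compound for 15 min. After 400 uM selenite was added, NADPH fluorescence (Ex 340/Em 450 nm) was followed for 8 min.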
PKM2 act: increases activity of human pyruvate kinase M2; P14618; purified PKM2, Kinase-Glo ATP luminescence, activation; response scale: 0% is enzyme alone, no compound; Potency, µM (highest dose often 57.5 µM), for the others: at the highest dose activation, hits mostly activators; 0.34% of 260,000 active; also: potency is read from the fitted curve at half-maximal effect; nearly all actives have a fitted effect of over 55% in size
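Purified hPK-M2 (>95%) run at intermediate activity with 0.1 mM ADP and 0.5 mM PEP in 50 mM imidazole pH 7.2, KCl, MgCl2; 1 h room temperature. ATP formed read by Kinase-Glo luminescence; normalized to uninhibited and no-enzyme controls.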
GALK inh: inhibitors of human galactokinase; P51570; Purified GALK, Kinase-Glo residual ATP luminescence; Potency, µM (highest dose often 57.5 µM), without a hit: at the highest dose activity change, negative = inhibition, actives largely listed as inhibitors; 0.007% of 270,000 active; AID 1868; also: potency is read from the fitted curve at half-maximal effect
Target sequence (P51570 whole entry, looked up): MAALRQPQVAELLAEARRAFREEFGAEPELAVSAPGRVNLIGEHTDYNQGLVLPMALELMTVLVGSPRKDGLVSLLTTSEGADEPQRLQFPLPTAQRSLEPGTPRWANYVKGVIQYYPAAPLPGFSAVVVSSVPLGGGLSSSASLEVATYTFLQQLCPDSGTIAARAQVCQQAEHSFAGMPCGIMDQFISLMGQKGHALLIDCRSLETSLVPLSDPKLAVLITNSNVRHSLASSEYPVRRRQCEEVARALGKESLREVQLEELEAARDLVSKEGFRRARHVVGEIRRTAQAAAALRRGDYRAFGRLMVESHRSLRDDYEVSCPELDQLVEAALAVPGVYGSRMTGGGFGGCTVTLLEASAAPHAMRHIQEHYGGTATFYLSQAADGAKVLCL
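Kinase-Glo Plus luminescence measured ATP left after a 1 h room-temperature reaction. The reaction used 5 nM GALK, 100 uM galactose and 35 uM ATP at pH 8.0 (20 mM HEPES, 5 mM MgCl2, 60 mM NaCl, 1 mM DTT, 0.01% BSA).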
PI4K2A inh: blocks human PI4K2A kinase activity. purified PI4K2A, ADP-Glo luminescence, 1 h; active compounds read low. activity change, negative = inhibition, % at 76.9 µM. 0.13% of 420,000 active. AID 1346378; in the data active = activity change below about -50%; inconclusive = mostly about -30% to -49%;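 also: -100% = wells without enzyme as full effect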
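In this quantitative HTS, ADP production by PI4K2A was quantified luminescently after 1 h at ambient temperature; 100 microM adenosine served as plate-quality control.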
TrxR1 substrate: rat thioredoxin reductase 1 substrate activity; Potency, µM (highest dose often 114 µM), inactives show at the highest dose activity change, negative = substrate turnover; 0.01% of 390,000 active; O89049; purified TrxR1 substrate turnover, NADPH consumption readout; also: potency is read from the fitted curve at half-maximal effect; nearly all actives have a fitted effect of over 50% in size
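Rat TrxR1, dispensed at 90 nM, was prereduced with 400 uM NADPH (final) for 5 min at ~22 deg C, then incubated with compound 15 min before 400 uM selenite. A first-read NADPH fluorescence drop versus no-compound background flagged substrates.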
An asterisk follows results filed as active; ? = inconclusive; · = not tested or not shown; [ ] = another dose, or the depositor's remark. This is a sample that favours compounds with a hit; in the whole collection about 1.2% have one here. Unless noted, calls follow the shape of the dose curve; as a rule, active = well fitted curve in the direction sought with a large enough effect; inconclusive = small, poorly fitted or top-dose-only effect, or another doubt; inactive = no such curve, though single readings can be large; an effect the other way counts as inactive or inconclusive. Unless noted, % is scaled to controls: 0 for no effect and ±100 for the full control effect.

SMILES | rTrxR1 inhibitor | PKM2 act | GALK inh | PI4K2A inh | TrxR1 substrate
CCOc1ccc(NC(=O)CSc2ncn[nH]2)c([N+](=O)[O-])c1 | -6% | 16µM* | 0% | -1 | -12%
Cc1ccc(-c2nnc(Cc3ccc(Cl)cc3)o2)cc1 | 25% | 1% | 2% | 8 | -1%
Cc1cccc(NC(=O)CS(=O)(=O)c2c[nH]c3ccccc23)c1C | -6%[57.1 µM] | 25µM* | -2% | 0 | -5%[57.1 µM]
CCCCC(=O)NC(=S)Nc1cccc(NC(=O)c2ccccc2)c1 | -51% | -10% | -1% | -1 | 5%[57.1 µM]
Cc1ccc(S(=O)(=O)/N=C2/C=C(Sc3ncn[nH]3)C(=O)c3ccccc32)cc1 | ? | -50% | 1% | -70* | 10µM*
O=C(CCNS(=O)(=O)c1ccc2c(c1)CCCC(=O)N2)NCc1ccccc1Cl | -3% | · | · | -5 | -2%
O=C(Nc1ccc(C(=O)N2CCCC2)cc1)c1ccccc1F | 14% | -97% | 11% | -70* | 3%
O=C(N/N=C/C=C\c1ccco1)c1cccnc1 | ? | 13% | -1% | -13 | -11%
Cc1ccc(NC(=O)N/C=C/c2ccco2)cc1 | 16µM* | 12% | 1% | -12 | 18%
NS(=O)(=O)C#Cc1ccccc1 | 4.7µM* | · | · | -3 | 20%[57.1 µM]
COC(=O)N1C(=O)[C@](c2ccsc2)(C(C)C)N1C(=O)OC | 25µM* | -1% | · | -13 | 5%
O=C(O)c1c2c(nc3ccccc13)CCCC2 | 8%[0.0914 µM] | · | · | · | 8%[0.0914 µM]
COc1ccc(Oc2nc(-c3ccccc3)ncc2S(=O)(=O)c2ccccc2)cc1 | 29%[57.1 µM] | 10% | 1% | -6 | 0%[57.1 µM]
NNC(=O)c1cc(C23CC4CC(CC(C4)C2)C3)[nH]n1 | 28% | 1% | 0% | 0 | 11%
O=C1Nc2ccccc2N=C(c2ccccc2)C1N(C(=O)c1ccnc2ccccc12)c1ccccc1 (stereo unspecified) | · | · | · | -2 | ·
Cc1ccc(/C=C/C(=O)Nc2cccc3ncccc23)o1 | 10µM* | 9% | 1% | 2 | -4%
Cc1ccc(CNC(=O)c2cc3c(=O)n(C)c4ccccc4c3n2C)o1 | ? | ? | 2% | 1 | 6%
CCCCCCCCCC[n+]1cccc(Br)c1 | 30% | · | · | · | 162%
COc1ccc(NC(=O)c2[nH]c(C)c(C(C)=O)c2C)cc1Cl | 11% | -11% | 1% | -7 | 4%
CCCN(CCC)c1ccc(/C=C/c2sc3ccccc3[n+]2CCCCI)cc1 | ? | · | · | · | -6%[0.0914 µM]
COC(=O)C1=C(C)N=c2s/c(=C/c3ccoc3)c(=O)n2C1c1ccccc1 (stereo unspecified) | ? | 22µM* | 0% | -14 | -11%
COc1ccccc1CNC(=O)C1CCN(c2nc3ccc(Cl)cc3[nH]2)CC1 | 12%[57.1 µM] | · | · | -2 | 3%[57.1 µM]
COc1cc(NC(=O)CSc2nc(-c3ccc(C(C)C)cc3)no2)cc(OC)c1 | 20%[57.1 µM] | · | · | 1 | 0%[57.1 µM]
COc1ccc(C)c2sc(NC(=O)CCS(=O)(=O)c3ccccc3)nc12 | 40µM* | 0% | -10% | 1 | 2%
COC(=O)c1cc2c(cc1NC(=O)c1c(C)nn(-c3ccc(C)cc3)c1-n1cccc1)OCO2 | 23% | · | · | -4 | 0%
SMILES | rTrxR1 inhibitor | PKM2 act | GALK inh | PI4K2A inh | TrxR1 substrate
O=C(c1[nH]c2ccccc2c1Sc1ccc(Cl)cc1)N1CCCCC1 | 9% | · | · | 1 | -4%
C[C@@H]1/C=C/CC(=O)N[C@H](c2cccc(Br)c2)[C@H](C)/C=C/CC(=O)N[C@@H]1c1cccc(Br)c1 | · | · | · | 1 | ·
COc1cccc(NS(=O)(=O)c2ccc3c(c2)CCN3C(C)=O)c1 | 10%[57.1 µM] | · | -1% | 0 | 11%
O=C(/C=C/c1ccco1)N(Cc1ccc(Cl)cc1)C1CCS(=O)(=O)C1 (stereo unspecified) | 25µM* | ? | -1% | -24 | 5%
S=C(NCCCN(Cc1ccc(Cl)cc1)c1ccc(-c2ccccc2)cn1)NCCCN(Cc1ccc(Cl)cc1)c1ccc(-c2ccccc2)cn1 | 14% | · | · | · | 11%
CC(C)(C)n1ncc2c(=O)n(Cc3ccc([S+](=O)([O-])N4CCOCC4)cc3)cnc21 | -10% | · | · | · | -3%
O=C(NC(=S)Nc1ccc2c(c1)OCCO2)c1ccccc1 | 7.1µM* | 3% | -3% | -1 | 0%
CCCCc1nc(S(=O)(=O)c2ccc(Cl)cc2)c(N2CCOCC2)o1 | 1.6µM* | 5% | 1% | -1 | 0%[11.4 µM]
C#CCOCCOCCOCCNc1nc(N2CCN(C(=O)CCCCCCCCCCNC(=O)Cn3cc(CCCCCN)nn3)CC2)nc(N2CCN(C(=O)CCCCCCCCCCNC(=O)Cn3cc(CCCCCN)nn3)CC2)n1 | 11µM* | · | · | 0 | 4%
C/C(=N/NC(=O)c1cccnc1)c1cccc(O)c1 | · | · | · | -1 | ·
Cc1ccc(Cl)cc1N1CCN(C(=O)c2cc3ccc4cccnc4c3[nH]2)CC1 | 44% | · | · | -76* | 12%
CC(CCC(C)C(C)(C)C)[C@@H]1CC[C@H]2C3C[C@H](OS(O)(=S)=S)[C@H]4C[C@H](OS(O)(=S)=S)[C@@H](OS(O)(=S)=S)C[C@]4(C)[C@H]3CC[C@]12C (stereo partly specified) (tested in a mixture with another compound) | -11% | · | · | -59* | 4%
C=CCn1c(N)c(C(=O)NCc2ccco2)sc1=S | 3% | 8.9µM* | -1% | -13 | 1%
COC(=O)C1Cc2ccccc2CN1C(=O)CCl (stereo unspecified) | 14µM* | -9% | 1% | 7 | 7%[57.1 µM]
O=C(O)c1cccc(-n2cccc2/C=C/[N+](=O)[O-])c1 | 10µM* | 16% | 4% | -25 | 6%
CC(C)CCN(C)C1CCN(C(=O)Nc2ccc(Cl)cc2)CC1 | · | · | · | -2 | ·
Cc1ccccc1CS(=O)(=O)Cc1ccc(C(=O)NCc2ccco2)o1 | 79µM* | 2% | 0% | 7 | -5%
COc1ccc(-c2ccc(SC)nn2)cc1 | 14%[57.1 µM] | -67% | 17% | -72* | 8%[57.1 µM]
COc1ccc(-n2c(SCC(=O)Nc3ccc(OCc4ccccc4)cc3)nnc2-c2ccc(C)cc2)cc1 | · | · | · | 2 | ·
Cc1nc2sc(-c3ccccc3)cc2c(=O)n1N | -1% | -57% | 27% | -52* | -1%
Cc1noc(/C=C/c2ccco2)c1S(=O)(=O)N1CCC(C(=O)NC(C)c2ccccc2)CC1 (stereo unspecified) | ? | 3% | 2% | -29 | 7%[57.1 µM]
C=C[C@@H]1c2cc(C)ccc2N(S(=O)(=O)c2ccc(C)cc2)[C@H](c2ccc(C(=O)OC)cc2)C1(C#N)C#N | 22% | · | · | · | 8%
Cn1c(NCc2ccccc2)cc(=O)n(C)c1=O | 9% | -1% | -4% | 1 | 5%
CCCSc1oc(-c2cccs2)nc1S(=O)(=O)c1ccc(C)cc1 | 14% | · | · | -2 | 18%
COc1ccc2c(c1)CCCN2C(=O)C1CCCN(S(=O)(=O)c2ccccc2)C1 (stereo unspecified) | · | · | · | -4 | ·
Cc1ccc(S(=O)(=O)CCC(=O)N2CCN(c3ccc(Cl)cc3)CC2)cc1 | 50µM* | 2% | -1% | 1 | 0%
